Here are results for twelve molecules from PubChem BioAssay.

Molecules are shown by their SMILES. Activity calls are given as the source filed them.

Assay [1] in a line: E. coli DRC41 culture turbidity changes, primary screen, E. coli filamentation inducer project, strain DRC41, OD650, 48 h (AID 1152).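 Note: E. coli MC1000 strain DRC41 lacking acrAB efflux pump and sulA.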 Particulars: E. coli DRC41 (acrAB sulA), higher = more signal, called active from +8 up or from −8 down.
Assay [2] can be described thus: small-molecule binders of probe aLefty1, primary screen, biochemical, small-molecule microarray, 635/667 nm fluorescence (AID 1153).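 Note: score merges spot fluorescence with signal-to-noise ratio from the scanned slide images.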 To be noted: higher = more signal.
Assay [3] in a line: PSAC antagonists in infected red cells, primary screen, cell-based, P. falciparum Indochina, OD700, 1 h (AID 1154). Particulars: P. falciparum Indochina infected RBC osmotic lysis, higher = more signal, called active from +8 up or from −8 down.
Assay [4] is described as follows: PSAC antagonists in infected red cells, primary screen, cell-based, P. falciparum Indochina, OD700, 2 h (AID 1155).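 Note: lysis reports solute entry through the parasite surface anion channel PSAC; channel blockers reduce lysis of infected cells.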 To be noted: P. falciparum Indochina infected erythrocytes, osmotic lysis OD700; higher = more signal, called active from +8 up or from −8 down.
Assay [5] can be described thus: osmotic lysis modulators in infected erythrocytes, primary screen, PSAC antagonist project, cell-based, P. falciparum Indochina, OD700, 3 h (AID 1156). To be noted: higher = more signal, called active from +8 up or from −8 down.
The nature of assay [6]: PSAC antagonists in infected red cells, primary screen, cell-based, P. falciparum Indochina, OD700, 18 h (AID 1157). To be noted: P. falciparum Indochina infected erythrocytes, osmotic lysis OD700, 18 h; higher = more signal, called active from +8 up or from −8 down.
Assay [7] can be described thus: modulators of S6 phosphorylation in cells, primary screen, cell-based, A549, cytoblot, luminescence, serum-stimulated (AID 1158).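 Note: serum-stimulated A549 lung adenocarcinoma cells; signal is phosphorylated S6 detected by cytoblot immunostaining with HRP secondary.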 Particulars: A549 phospho-S6 cytoblot, 5 h, higher = more signal.
For assay [8], the target named is NADPH oxidase 2 (Homo sapiens) (UniProt P04839). Kind of assay: NOX2-dependent H2O2 signal modulators, primary screen, NOX inhibitor project, cell-based, HEK293-NOX2, PMA-stimulated, Amplex Red fluorescence (AID 1159). Note: test concentration not given here. Particulars: 45 min, higher = more signal, called active from +8 up or from −8 down.
Assay [9] addresses NADPH oxidase 4 (Homo sapiens) (UniProt Q9NPH5). Briefly: NOX4-dependent H2O2 signal modulators, primary screen, NOX inhibitor project, cell-based, HEK293-NOX4, tetracycline-induced, Amplex Red fluorescence (AID 1160). To be noted: 45 min, higher = more signal, called active from +8 up or from −8 down.
Assay [10] deals with NADPH oxidase 5 (Homo sapiens) (UniProt Q96PH1). Kind of assay: NOX5-dependent H2O2 signal modulators, primary screen, NOX inhibitor project, cell-based, HEK293-NOX5, Amplex Red fluorescence (AID 1161). Particulars: HEK293-NOX5, ionomycin, 45 min, higher = more signal.
Chain of NADPH oxidase 5 (Homo sapiens) (Q96PH1 whole entry, looked up): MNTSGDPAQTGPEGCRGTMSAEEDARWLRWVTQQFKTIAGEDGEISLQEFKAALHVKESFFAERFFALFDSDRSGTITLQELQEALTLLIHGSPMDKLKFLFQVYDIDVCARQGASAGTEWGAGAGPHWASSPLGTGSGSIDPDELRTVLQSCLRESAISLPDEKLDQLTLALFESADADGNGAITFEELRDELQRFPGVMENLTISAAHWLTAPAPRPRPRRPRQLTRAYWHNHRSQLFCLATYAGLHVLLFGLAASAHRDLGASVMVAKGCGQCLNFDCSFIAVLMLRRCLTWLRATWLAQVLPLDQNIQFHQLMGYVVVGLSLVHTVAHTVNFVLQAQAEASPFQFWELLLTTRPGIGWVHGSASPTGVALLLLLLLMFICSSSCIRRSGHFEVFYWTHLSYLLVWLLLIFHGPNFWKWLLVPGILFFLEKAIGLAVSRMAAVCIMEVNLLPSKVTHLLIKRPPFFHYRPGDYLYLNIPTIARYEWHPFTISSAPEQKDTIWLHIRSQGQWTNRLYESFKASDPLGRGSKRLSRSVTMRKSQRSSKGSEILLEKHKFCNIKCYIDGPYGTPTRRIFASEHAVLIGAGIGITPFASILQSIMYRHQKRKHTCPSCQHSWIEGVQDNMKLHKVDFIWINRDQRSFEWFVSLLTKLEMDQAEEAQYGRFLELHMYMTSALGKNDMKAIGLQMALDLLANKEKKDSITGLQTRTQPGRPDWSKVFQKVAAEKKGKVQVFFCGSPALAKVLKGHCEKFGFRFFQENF

Chain of NADPH oxidase 2 (Homo sapiens) (P04839 whole entry, looked up): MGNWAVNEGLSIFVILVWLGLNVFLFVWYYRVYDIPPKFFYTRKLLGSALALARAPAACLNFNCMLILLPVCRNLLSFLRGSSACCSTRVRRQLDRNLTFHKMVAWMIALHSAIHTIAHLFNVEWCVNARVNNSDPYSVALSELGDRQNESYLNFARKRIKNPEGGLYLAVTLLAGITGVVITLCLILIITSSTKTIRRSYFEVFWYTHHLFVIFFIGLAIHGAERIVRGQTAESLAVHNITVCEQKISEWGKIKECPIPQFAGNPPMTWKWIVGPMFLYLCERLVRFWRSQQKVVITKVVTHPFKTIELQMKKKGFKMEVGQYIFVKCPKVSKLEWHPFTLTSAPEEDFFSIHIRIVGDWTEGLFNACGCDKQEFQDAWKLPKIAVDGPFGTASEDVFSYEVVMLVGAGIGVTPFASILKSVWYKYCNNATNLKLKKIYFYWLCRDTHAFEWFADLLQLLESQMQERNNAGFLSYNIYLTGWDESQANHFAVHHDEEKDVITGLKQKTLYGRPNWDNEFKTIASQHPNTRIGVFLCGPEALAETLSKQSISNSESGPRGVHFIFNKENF
Chain of NADPH oxidase 4 (Homo sapiens) (Q9NPH5 whole entry, looked up): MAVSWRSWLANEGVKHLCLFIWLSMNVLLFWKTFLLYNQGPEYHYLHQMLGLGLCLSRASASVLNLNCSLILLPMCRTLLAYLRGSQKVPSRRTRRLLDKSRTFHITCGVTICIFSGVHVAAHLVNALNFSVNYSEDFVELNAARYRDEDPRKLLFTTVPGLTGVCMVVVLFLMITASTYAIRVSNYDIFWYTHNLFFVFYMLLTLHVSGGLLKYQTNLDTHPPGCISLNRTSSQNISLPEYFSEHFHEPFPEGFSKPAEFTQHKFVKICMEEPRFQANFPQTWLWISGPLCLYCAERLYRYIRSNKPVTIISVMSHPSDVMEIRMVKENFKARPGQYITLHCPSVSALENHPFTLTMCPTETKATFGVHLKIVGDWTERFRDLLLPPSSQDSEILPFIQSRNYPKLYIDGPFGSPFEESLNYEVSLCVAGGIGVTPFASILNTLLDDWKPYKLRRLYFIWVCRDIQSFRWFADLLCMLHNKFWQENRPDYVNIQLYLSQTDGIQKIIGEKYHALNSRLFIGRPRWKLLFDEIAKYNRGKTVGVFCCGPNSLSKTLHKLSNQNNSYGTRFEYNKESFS

Consider `O=C(CS)NCCCCCCNC(=O)[C@@H]1C[C@@H]2C(=O)NCC(=O)N2[C@@H]1c1cccc(OCCO)c1`, for which the z-score in assay [1] was 0.74 (inactive); in [3] it was 3.29 (inactive); in assay [4] it was 0.156 (inactive); in assay [5] it was 2.38 (inactive); in assay [6] it was 0.104 (inactive); in assay [7], 0.59. Moreover, the z-score in [8] is 1.54 (inactive); in assay [9], 0.845 (inactive); in assay [10], 0.711. The composite z-score in assay [2] is -0.887.

As for `CCCC[C@@H]1C[C@H]1[C@@H](NC(=O)c1ccco1)c1ccccc1C(F)(F)F`, the z-score in [1] is -1.91 (inactive); in assay [3], 0.233 (inactive); in assay [4], 0.105 (inactive); in [5], -0.104 (inactive); in assay [6] it was 0.471 (inactive); in assay [7], -0.278. In addition, the values for the z-score in assay [8], in assay [9] and in [10] were -0.295 (inactive), -1.28 (inactive) and -1.26, respectively. Moreover, the composite z-score in assay [2] stood at 2.47.

On to `COC(=O)C(CC#Cc1ccc2c(c1)[C@]1(C(=O)N2)[C@H](c2ccc(OCCO)cc2)N2[C@H](c3ccccc3)[C@H](c3ccccc3)OC(=O)[C@H]2[C@@H]1C(=O)Nc1nc2ccccc2s1)C(=O)OC`, for which the z-score is 1.99 (inactive) in assay [1]; 4.42 (inactive) in [3]; 1.76 (inactive) in assay [4]; 0.66 (inactive) in [5]; 1.82 (inactive) in [6]; -0.206 in [7]. Also, the z-score in assay [8] was 1.18 (inactive); in assay [9], 0.786 (inactive); in assay [10], 1.03. Moreover, the composite z-score in [2] is -0.0611.

With `COCCOC(=O)N1C(=O)[C@@]2(c3cc(C#CCC(C(=O)OC)C(=O)OC)ccc31)[C@H](c1ccccc1OCCO)N1[C@H](c3ccccc3)[C@H](c3ccccc3)OC(=O)[C@H]1[C@@H]2C(=O)N1CCN(c2ncccn2)CC1`, the z-score in assay [1] was 1.2 (inactive); in [3] it was 2.83 (inactive); in [4], 1.11 (inactive); in assay [5] it was 1.28 (inactive); in assay [6], 0.851 (inactive); in [7], -0.139. Also, the z-score was 0.823 (inactive) in assay [8], 0.656 (inactive) in assay [9] and 1.27 in [10]. Further, in assay [2], the composite z-score is 1.16.

Take `CC(C)C[C@@H]1NC(=O)[C@H](C(C)C)NC(=O)[C@@]23C(=O)N[C@@H](Cc4ccccc4)C2[C@H](C)[C@@]2(C)O[C@H]2C3/C=C/CC/C=C/CNC1=O` (stereo not given in full): the z-score in assay [1] was -0.62 (inactive); in assay [3], 4.9 (inactive); in assay [4], 0.538 (inactive); in assay [5], 0.841 (inactive); in assay [6], 0.771 (inactive); in assay [7] it was 0.116. In addition, the z-score in assay [8] was -0.159 (inactive); in [9] it was 0.338 (inactive); in assay [10] it was -0.477. The composite z-score in assay [2] worked out at 0.131.

In the case of `NC(=O)N1C(=O)C2C(C1=O)C1C=C(c3ccc(CO)cc3)C2C(c2cccs2)N1Cc1cccc(OC(F)(F)F)c1` (stereo not given), the z-score is -3.19 (inactive) in assay [1]; 3.08 (inactive) in assay [3]; -0.687 (inactive) in assay [4]; 0.195 (inactive) in assay [5]; -1.98 (inactive) in assay [6]; 2.65 in [7]. Also, the z-score was -1.02 (inactive) in assay [8], -1.22 (inactive) in [9] and -1.25 in [10]. In [2], this molecule gave a composite z-score of 0.424.

On to `COc1ccc(-c2cc3c(c(-c4ccc(Oc5ccccc5)cc4)n2)[Si](C(C)C)(C(C)C)OC3)cn1`, for which the z-score in assay [1] was -1.14 (inactive); in assay [3], 2.85 (inactive); in [4] it was 1.54 (inactive); in [5], 0.208 (inactive); in [6], 0.85 (inactive); in [7], -0.837. Moreover, the z-score in assay [8] was 0.476 (inactive); in [9] it was 0.412 (inactive); in assay [10], 0.179. In assay [2], this molecule yielded a composite z-score of 0.0004.

In the case of `C=C(C)[C@@H]1CC=C(C(O)C2C=CC3C(=O)N(c4ccccc4)C(=O)C3N2Nc2ccccc2)CC1` (stereo not given in full), the z-score in assay [1] is -0.59 (inactive); in assay [3], 8.1 (active); in assay [4], 2.94 (inactive); in assay [5], 1.09 (inactive); in assay [6] it was 1.73 (inactive); in assay [7], -0.798. For the same molecule, the figures for the z-score in assay [8], in assay [9] and in [10] were -0.653 (inactive), -3.06 (inactive) and -2.48, respectively. In assay [2], this molecule registered a composite z-score of 1.33.

Regarding `CCOC(=O)C1=CC[C@@H](c2ccccc2)N(S(=O)(=O)c2ccc(C)cc2)[C@H]1c1ccccc1C`, the z-score in assay [1] was -0.36 (inactive); in assay [3], 1.57 (inactive); in [4], 0.678 (inactive); in [5], -0.569 (inactive); in assay [6] it was 0.879 (inactive); in assay [7] it was -0.102. In addition, the z-score in [8] is 0.515 (inactive); in assay [9], 0.226 (inactive); in assay [10], 0.963. In addition, the composite z-score in assay [2] was 0.589.

As for `C=CC[C@@]12N=C(c3ccc(OCCCO)cc3)O[C@@H]1c1ccccc1N(C)C2=O`, the z-score in assay [1] was 1.12 (inactive); in assay [3] it was 33.2 (active); in assay [4], 32.3 (active); in assay [5], 2.02 (inactive); in assay [6] it was 3.46 (inactive); in assay [7], 0.368. Besides, the z-score in [8] was -2.99 (inactive); in assay [9], -0.963 (inactive); in [10] it was -1.85. This molecule also returned a composite z-score in [2] of 0.349.

`COC(=O)C(CC#Cc1ccc2c(c1)[C@]1(C(=O)N2)[C@H](c2ccc(OCCO)cc2)N2[C@H](c3ccccc3)[C@H](c3ccccc3)OC(=O)[C@H]2[C@@H]1C(=O)N1CCc2cc(OC)c(OC)cc2C1)C(=O)OC`: the z-score in assay [1] was -0.339 (inactive); in assay [3], 3.44 (inactive); in assay [4], 1.89 (inactive); in assay [5], 0.506 (inactive); in [6], 0.754 (inactive); in assay [7], -0.214. Moreover, the z-score was 1.13 (inactive) in assay [8], 0.632 (inactive) in assay [9] and 1.96 in assay [10]. Further, the composite z-score in assay [2] came to 1.08.

For `C[C@H]1NC(=O)[C@@]23C(=O)N[C@@H](Cc4ccccc4)C2[C@H](C)[C@@]2(C)O[C@H]2C3/C=C/C/C=C\CNC(=O)[C@@H]2CCCN2C1=O` (stereo not given in full), the z-score in assay [1] is -0.0438 (inactive); in assay [3] it was 0.306 (inactive); in assay [4], 0.189 (inactive); in [5] it was 0.159 (inactive); in assay [6], 0.108 (inactive); in assay [7], -0.199. In addition, the results for the z-score in assay [8], in assay [9] and in [10] were -0.0374 (inactive), 1.41 (inactive) and 0.41, respectively. For the same molecule, the composite z-score in assay [2] is -0.0046.
